± gives the standard deviation of the averaged measurements.
Molecular target: MurC (UniProt C4ZRI6)
Assay: relative enzymatic activity vs untreated control (fraction); higher = less inhibition
Details: 100 µM; incubation time: 2 h at 37 C
Description: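 In vitro enzymatic inhibition assays (ProFoldin kits) for 12 purified essential E. coli enzymes or complexes, each treated with 218 active antibacterial compounds at 100 µM for 2 h at 37°C. Read-outs were fluorescence or absorbance (phosphate detection, dye binding), converted to activity via standard curves and expressed relative to untreated DMSO controls.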

Sequence of MurC (C4ZRI6 whole entry, looked up): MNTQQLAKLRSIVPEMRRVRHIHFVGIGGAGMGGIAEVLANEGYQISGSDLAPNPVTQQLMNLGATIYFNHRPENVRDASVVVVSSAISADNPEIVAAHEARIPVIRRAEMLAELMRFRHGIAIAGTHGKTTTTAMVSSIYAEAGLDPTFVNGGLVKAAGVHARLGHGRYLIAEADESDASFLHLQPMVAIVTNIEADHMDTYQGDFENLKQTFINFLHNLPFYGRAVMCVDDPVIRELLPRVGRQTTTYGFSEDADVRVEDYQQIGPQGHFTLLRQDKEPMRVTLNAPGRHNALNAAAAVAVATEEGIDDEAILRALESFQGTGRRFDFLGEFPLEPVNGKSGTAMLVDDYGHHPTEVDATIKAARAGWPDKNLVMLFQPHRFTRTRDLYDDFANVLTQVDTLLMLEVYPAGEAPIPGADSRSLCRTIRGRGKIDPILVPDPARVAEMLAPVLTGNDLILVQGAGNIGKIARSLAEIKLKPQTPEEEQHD

Compound	relative enzymatic activity
Cn1ncnc2c(=O)n(C)c(=O)nc1-2	0.99 ± 0.11
O=C1C=C2C(=CCOC2O)O1 (centres undefined)	1.06 ± 0.07
CC(=O)[O][Hg][c]1ccccc1	1.69 ± 0.032
CNC1C(O)C(OC2C(N)CC(N)C(OC3OC(C(C)O)C(O)C(O)C3N)C2O)OCC1(C)O (centres undefined)	1.03 ± 0.029
CC(=O)Oc1ccc(Cl)c2cccnc12	1.03 ± 0.041
O=[N+]([O-])C(Br)(CO)CO	1.11 ± 0.12
O=[N+]([O-])c1ccc(N(CCO)CCO)c2c1no[n+]2[O-]	0.936 ± 0.055
Oc1cc(Cl)ccc1Oc1ccc(Cl)cc1Cl	1.2 ± 0.16
CCn1cc(C(=O)[O-])c(=O)c2cc3c(cc21)OCO3.[K+]	0.977 ± 0.032
CCCCCCCCCCCCCCCC[N+](C)(C)C.[Br-]	0.492 ± 0.29
COP(=S)(OC)Oc1cc(Cl)c(Cl)cc1Cl	1.08 ± 0.024
Cc1c(N)nc([C@H](CC(N)=O)NC[C@@H](N)C(N)=O)nc1C(=O)N[C@H](C(=O)N[C@@H](C)[C@H](O)[C@@H](C)C(=O)N[C@@H](C(=O)NCCc1nc(-c2nc(C(=O)NCCC[S+](C)C)cs2)cs1)[C@@H](C)O)[C@@H](O[C@H]1O[C@H](CO)[C@H](O)[C@@H](O)[C@H]1O[C@H]1O[C@H](CO)[C@@H](O)[C@H](OC(N)=O)[C@@H]1O)c1cnc[nH]1	0.849 ± 0.025
CN1C(=O)[C@]23CC4=CC=C[C@H](O)[C@H]4N2C(=O)[C@@]1(CO)SS3	0.8476 ± 0.0014
[O-][n+]1ccccc1[S][Zn][S]c1cccc[n+]1[O-]	1.21 ± 0.17
Cc1nc2c(=O)n(C)c(=O)nc-2n(C)n1	1.06 ± 0.095
CCCCCCCCCCCCCCCC[n+]1ccccc1	0.754 ± 0.24
C[CH2][Hg][S]c1ccccc1C(=O)[O-].[Na+]	1.17 ± 0.085
O=S(=O)(O)O.Oc1cccc2cccnc12	1.08 ± 0.015
Cc1c(N)nc([C@H](CC(N)=O)NC[C@@H](N)C(N)=O)nc1C(=O)N[C@H](C(=O)N[C@@H](C)[C@H](O)[C@@H](C)C(=O)N[C@@H](C(=O)NCCc1nc(-c2nc(C(=O)NCCC[S+](C)C)cs2)cs1)[C@@H](C)O)[C@@H](O[C@H]1O[C@H](CO)[C@H](O)[C@@H](O)[C@H]1O[C@H]1O[C@H](CO)[C@@H](O)[C@H](OC(N)=O)[C@@H]1O)c1c[nH]cn1	0.895 ± 0.017
CN(C)[C@@H]1C(=O)[C@H](C(N)=O)C(=O)[C@@]2(O)C(=O)[C@@H]3C(=O)c4c(O)cccc4[C@@](C)(O)[C@H]3C[C@@H]12	1 ± 0.031
CN[C@H]1C[C@@H](N)[C@H](O)[C@@H](O[C@@H]2O[C@H](CO)[C@H](O)[C@@H]3O[C@@]4(O[C@H]23)O[C@H]([C@@H](N)CO)[C@H](O)[C@H](O)[C@H]4O)[C@@H]1O	1.04 ± 0.017
CCCCCCCCCCCCCCCC[n+]1ccccc1.[Cl-]	0.264 ± 0.051
CN(C)[C@@H]1C(=O)[C@@H](C(N)=O)C(=O)[C@@]2(O)C(=O)[C@H]3C(=O)c4c(O)ccc(Cl)c4[C@@](C)(O)[C@H]3C[C@@H]12	1.08 ± 0.068
CN(C)[C@@H]1C(=O)C(C(N)=O)=C(O)[C@@]2(O)C(O)=C3C(=O)c4c(O)cccc4[C@](C)(O)[C@H]3C[C@@H]12	1.017 ± 0.0095

— the supplement of paper PMC9446081
